Here are results for five molecules from PubChem BioAssay.

For assay [1], the system named is Wnt5a (protein binding on small-molecule microarray). Description: small molecules binding Wnt5a protein – biophysical, small-molecule microarray, 635/667 nm fluorescence, primary screen (AID 1142).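 Further: fluorescence read at 667 nm with signal to noise per printed feature.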 The settings on record: 635 nm fluorescence, higher = more signal.
Assay [2] is described as follows: ATP-based viability of Huh7 replicon cells – cell-based, CellTiter-Glo luminescence, basal, 48 h, cytotoxicity control for HCV replication inhibitor project, primary screen (AID 1143).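 Further: Huh7 hepatoma cells carrying a hepatitis C replication reporter with no stimulus; test concentration not given here.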 The settings on record: higher = more signal, called active from +8 up or from −8 down. On the technique in general: Replicon systems follow genome replication, usually without infectious particles.

Assay [3] in a line: basal CRE-LacZ reporter activity in PC12 – cell-based, unstimulated, primary screen (AID 1145). The settings on record: no forskolin, luminescence, 4.5 h, higher = more signal, called active from +8 up or from −8 down.
The nature of assay [4]: forskolin-driven CRE-LacZ activity in PC12 – cell-based, CRE-LacZ reporter, forskolin-stimulated, primary screen (AID 1146).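 Further: PC12 cells with 6xCRE LacZ reporter stimulated by forskolin 10 µM; beta-galactosidase reporter signal reflecting CREB driven transcription.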 The settings on record: luminescence, 4.5 h, higher = more signal, called active from +8 up or from −8 down.
In assay [5] the target is Streptavidin (Streptomyces avidinii) (UniProt P22629). Description: compounds binding control protein streptavidin – biophysical, small-molecule microarray, 635/667 nm fluorescence, artefact control for SMM compound annotation, primary screen (AID 1147).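 Further: signal reflects streptavidin binding to arrayed compounds as a control protein.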 The settings on record: higher = more signal.
Chain of Streptavidin (Streptomyces avidinii) (P22629 whole entry, looked up): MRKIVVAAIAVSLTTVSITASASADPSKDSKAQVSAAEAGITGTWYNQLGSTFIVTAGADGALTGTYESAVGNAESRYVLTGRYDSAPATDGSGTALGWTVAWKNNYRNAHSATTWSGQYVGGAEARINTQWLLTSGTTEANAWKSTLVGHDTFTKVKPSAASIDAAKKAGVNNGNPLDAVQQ
Assay [6] is described as follows: probe aInhba binding on compound microarray – biochemical, small-molecule microarray, 635/667 nm fluorescence, primary screen (AID 1148).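 Further: score merges 667nm spot fluorescence with signal-to-noise for antibody binding to printed compounds.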 The settings on record: higher = more signal.
The target in assay [7] is Torsin-1A (Homo sapiens) (UniProt O14656). Description: TOR1A wild-type binding on microarray – cell lysate, small-molecule microarray, lysate, 635/667 nm, primary screen (AID 1149). The settings on record: COS7 hTOR1A-WT lysate, 635 nm fluorescence, higher = more signal.
Chain of Torsin-1A (Homo sapiens) (O14656 whole entry, looked up): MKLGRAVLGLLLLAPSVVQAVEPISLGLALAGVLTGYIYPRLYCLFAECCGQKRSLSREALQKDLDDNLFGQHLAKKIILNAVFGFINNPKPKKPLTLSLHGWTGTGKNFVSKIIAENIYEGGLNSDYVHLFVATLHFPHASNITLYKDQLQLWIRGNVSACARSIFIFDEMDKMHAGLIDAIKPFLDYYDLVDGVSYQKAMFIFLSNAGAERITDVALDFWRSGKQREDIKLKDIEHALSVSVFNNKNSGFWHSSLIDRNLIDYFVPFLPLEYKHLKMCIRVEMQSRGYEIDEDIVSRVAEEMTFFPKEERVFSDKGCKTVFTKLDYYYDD
The target is the same in assay [8]. Description: torsin A mutant lysate binding on microarrays – cell lysate, small-molecule microarray, COS7 lysate, 635/667 nm fluorescence, primary screen (AID 1150).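 Further: score pools 667 nm emission and signal to noise measuring lysate protein binding.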 The settings on record: COS7 hTOR1A mutant lysate, 635 nm fluorescence, higher = more signal.
In assay [9] the test system is Sonic hedgehog protein (Shh). Description: Sonic hedgehog microarray binding compounds – biochemical, small-molecule microarray, 635/667 nm fluorescence, primary screen (AID 1151).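 Further: Shh protein binding to compounds spotted on small-molecule microarray slides; score combines spot fluorescence intensity with signal-to-noise across triplicate slides.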 The settings on record: 635 nm fluorescence, higher = more signal.
The nature of assay [10]: optical density shifts of acrAB sulA E. coli – strain DRC41, OD650, 48 h, E. coli filamentation inducer project, primary screen (AID 1152).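 Further: E. coli MC1000 strain DRC41 lacking acrAB efflux pump and sulA.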 The settings on record: higher = more signal, called active from +8 up or from −8 down.
The nature of assay [11]: probe aLefty1 binding on compound microarray – biochemical, small-molecule microarray, 635/667 nm fluorescence, primary screen (AID 1153).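 Further: score merges spot fluorescence with signal-to-noise ratio from the scanned slide images.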 The settings on record: higher = more signal.
A short description of assay [12]: plasmodial surface anion channel blockers, osmotic lysis – cell-based, P. falciparum Indochina, OD700, 1 h, primary screen (AID 1154). The settings on record: P. falciparum Indochina infected RBC osmotic lysis, higher = more signal, called active from +8 up or from −8 down.
A short description of assay [13]: plasmodial surface anion channel blockers, osmotic lysis – cell-based, P. falciparum Indochina, OD700, 2 h, primary screen (AID 1155).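 Further: lysis reports solute entry through the parasite surface anion channel PSAC.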 The settings on record: P. falciparum Indochina infected erythrocytes, higher = more signal, called active from +8 up or from −8 down.
Assay [14] in a line: changes in parasitized red cell lysis, either direction – P. falciparum Indochina, OD700, 3 h, PSAC antagonist project, primary screen (AID 1156). The settings on record: P. falciparum-infected erythrocytes, osmotic lysis, higher = more signal, called active from +8 up or from −8 down.
Assay [15] can be described thus: plasmodial surface anion channel blockers, osmotic lysis – cell-based, P. falciparum Indochina, OD700, 18 h, primary screen (AID 1157). The settings on record: P. falciparum Indochina infected erythrocytes, osmotic lysis OD700, 18 h; higher = more signal, called active from +8 up or from −8 down.
Assay [16] is described as follows: S6 kinase pathway phospho-S6 level changes – cell-based, A549, cytoblot, luminescence, serum-stimulated, primary screen (AID 1158).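 Further: serum-stimulated A549 lung adenocarcinoma cells; signal is phosphorylated S6 detected by cytoblot immunostaining with HRP secondary.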 The settings on record: 5 h, higher = more signal.
Assay [17] has as its target NADPH oxidase 2 (Homo sapiens) (UniProt P04839). Description: compounds shifting NOX2 Amplex Red fluorescence – cell-based, HEK293-NOX2, PMA-stimulated, NOX inhibitor project, primary screen (AID 1159). Further: test concentration not given here. The settings on record: 45 min, higher = more signal, called active from +8 up or from −8 down.
For assay [18], the target named is NADPH oxidase 4 (Homo sapiens) (UniProt Q9NPH5). Description: compounds shifting NOX4 Amplex Red fluorescence – cell-based, HEK293-NOX4, tetracycline-induced, NOX inhibitor project, primary screen (AID 1160). The settings on record: HEK293-NOX4, Amplex Red H2O2 fluorescence, 45 min; higher = more signal, called active from +8 up or from −8 down.
Chain of NADPH oxidase 4 (Homo sapiens) (Q9NPH5 whole entry, looked up): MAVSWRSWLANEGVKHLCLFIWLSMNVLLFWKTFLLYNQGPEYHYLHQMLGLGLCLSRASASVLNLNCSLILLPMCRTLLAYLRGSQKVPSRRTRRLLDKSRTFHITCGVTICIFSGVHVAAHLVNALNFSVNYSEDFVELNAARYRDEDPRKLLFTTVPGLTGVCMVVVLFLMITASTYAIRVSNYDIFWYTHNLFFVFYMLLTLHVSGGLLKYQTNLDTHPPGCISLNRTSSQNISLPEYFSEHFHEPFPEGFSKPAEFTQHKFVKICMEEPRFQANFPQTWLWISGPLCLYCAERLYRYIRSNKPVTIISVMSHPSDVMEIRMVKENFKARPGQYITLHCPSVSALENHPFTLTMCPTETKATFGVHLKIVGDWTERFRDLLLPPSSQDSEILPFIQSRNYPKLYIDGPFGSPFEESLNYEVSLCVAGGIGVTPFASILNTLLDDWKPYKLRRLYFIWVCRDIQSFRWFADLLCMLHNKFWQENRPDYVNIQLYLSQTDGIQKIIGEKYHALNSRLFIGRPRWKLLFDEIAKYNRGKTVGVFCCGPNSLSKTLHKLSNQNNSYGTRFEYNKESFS
Assay [19] deals with NADPH oxidase 5 (Homo sapiens) (UniProt Q96PH1). Description: compounds shifting NOX5 Amplex Red fluorescence – cell-based, HEK293-NOX5, NOX inhibitor project, primary screen (AID 1161). The settings on record: HEK293-NOX5, ionomycin, 45 min, higher = more signal.
Chain of NADPH oxidase 5 (Homo sapiens) (Q96PH1 whole entry, looked up): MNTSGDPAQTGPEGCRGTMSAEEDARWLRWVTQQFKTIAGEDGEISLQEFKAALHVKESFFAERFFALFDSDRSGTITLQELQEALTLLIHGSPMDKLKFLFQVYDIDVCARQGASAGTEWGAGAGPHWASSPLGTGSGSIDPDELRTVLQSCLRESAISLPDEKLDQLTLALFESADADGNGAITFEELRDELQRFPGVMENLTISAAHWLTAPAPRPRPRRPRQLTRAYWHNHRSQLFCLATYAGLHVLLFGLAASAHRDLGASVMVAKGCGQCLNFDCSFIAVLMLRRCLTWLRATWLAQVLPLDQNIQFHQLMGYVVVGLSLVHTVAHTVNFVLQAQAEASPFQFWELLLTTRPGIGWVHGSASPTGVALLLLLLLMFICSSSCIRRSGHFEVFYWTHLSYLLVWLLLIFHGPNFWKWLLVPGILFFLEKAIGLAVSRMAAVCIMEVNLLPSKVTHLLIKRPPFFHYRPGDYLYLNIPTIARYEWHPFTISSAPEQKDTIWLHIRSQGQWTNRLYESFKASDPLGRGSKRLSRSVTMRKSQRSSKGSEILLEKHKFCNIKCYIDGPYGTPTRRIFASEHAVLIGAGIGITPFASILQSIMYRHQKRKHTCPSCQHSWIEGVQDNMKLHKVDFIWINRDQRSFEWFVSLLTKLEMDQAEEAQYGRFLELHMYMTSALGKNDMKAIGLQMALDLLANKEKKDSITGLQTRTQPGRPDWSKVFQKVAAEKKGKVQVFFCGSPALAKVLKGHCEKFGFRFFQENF
The nature of assay [20]: compound effects on lung adenocarcinoma cell viability – A549, calcein-AM fluorescence, 48 h, basal, profiling panel (AID 1162). Further: test concentration not given here. The settings on record: higher = more signal.

Active and inactive are the calls of the source.

Chain of NADPH oxidase 2 (Homo sapiens) (P04839 whole entry, looked up): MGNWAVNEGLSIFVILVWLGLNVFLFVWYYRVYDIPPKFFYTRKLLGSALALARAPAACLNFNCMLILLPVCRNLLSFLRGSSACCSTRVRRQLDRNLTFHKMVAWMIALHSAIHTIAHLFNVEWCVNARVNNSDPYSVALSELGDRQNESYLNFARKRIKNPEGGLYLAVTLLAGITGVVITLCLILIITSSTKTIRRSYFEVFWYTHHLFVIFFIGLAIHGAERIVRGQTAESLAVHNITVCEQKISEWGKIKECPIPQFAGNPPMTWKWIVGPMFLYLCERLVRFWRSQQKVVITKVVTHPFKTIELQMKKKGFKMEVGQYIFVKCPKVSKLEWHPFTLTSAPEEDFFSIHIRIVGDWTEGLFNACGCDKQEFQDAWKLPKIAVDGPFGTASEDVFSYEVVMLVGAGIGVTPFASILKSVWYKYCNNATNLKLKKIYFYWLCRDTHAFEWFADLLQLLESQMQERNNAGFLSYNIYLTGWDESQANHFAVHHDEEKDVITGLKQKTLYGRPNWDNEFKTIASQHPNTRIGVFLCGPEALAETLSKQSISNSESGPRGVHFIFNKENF

Turning to `COc1ccc([Si](C)(C)[C@@H]2[C@@H](CCn3cc(CCO)nn3)O[C@]3(C(=O)N(Cc4ccc(N5C(=O)c6cccc7cccc5c67)cc4)c4ccccc43)[C@H]2C)cc1`, the composite z-score was 0.0378 in assay [1]; 0.256 in assay [5]; -0.0529 in assay [6]; 0.815 in the assay with Torsin-1A (Homo sapiens) [7]; 0.609 with Torsin-1A (Homo sapiens) [8]; 0.907 in assay [9]. In addition, the composite z-score in assay [11] is 0.457. The z-score is -7.93 (inactive) in assay [2]; 0.353 (inactive) in [3]; -1.65 (inactive) in assay [4]; 1.93 (inactive) in assay [10]; 6 (inactive) in [12]; 0.758 (inactive) in assay [13]. Also, the z-score in assay [14] was -1.06 (inactive); in assay [15], -1.22 (inactive); in assay [16], 2.29; in [17], 2.23 (inactive); in assay [18], 1.62 (inactive); in [19], 1.42. In addition, in assay [20], the z-score is -1.32.
As for `CO[C@H]1O[C@H](CO)[C@@H](OC(=O)Nc2ccccc2)[C@H](OC(=O)Nc2ccccc2-c2ccccc2)[C@H]1OC(=O)Nc1ccccc1-c1ccccc1`, the composite z-score in [1] is 0.289; in [5] it was 0.787; in assay [6], -0.0506; with Torsin-1A (Homo sapiens) [7] it was 0.56; with Torsin-1A (Homo sapiens) [8], 0.679; in assay [9] it was 0.877. The composite z-score in assay [11] is 0.302. Also, the z-score in assay [2] was -5.87 (inactive); in assay [3], 1.56 (inactive); in [4] it was 0.028 (inactive); in assay [10], 0.663 (inactive); in [12], 3.27 (inactive); in assay [13], -0.843 (inactive). In addition, the z-score was -1.21 (inactive) in assay [14]; -1.81 (inactive) in assay [15]; 0.668 in [16]; -6.45 (inactive) in [17]; -0.665 (inactive) in assay [18]; -1.43 in assay [19]. The z-score in assay [20] was -4.11.
In the case of `O=C(NCc1ccccc1)[C@@H]1c2ccccc2C(=O)N(Cc2ccccc2Cl)[C@H]1c1ccc(CO)cc1`, the composite z-score is 0.531 in assay [1]; 0.527 in assay [5]; -0.119 in assay [6]; 1.1 with Torsin-1A (Homo sapiens) [7]; 0.759 in the assay with Torsin-1A (Homo sapiens) [8]; 1.54 in [9]. In assay [11], this molecule displayed a composite z-score of 0.139. For the same molecule, the z-score was -1.32 (inactive) in assay [2]; -0.152 (inactive) in assay [3]; -0.918 (inactive) in assay [4]; 2.17 (inactive) in [10]; 1.79 (inactive) in [12]; -0.576 (inactive) in [13]. Besides, the z-score in [14] is -0.0527 (inactive); in assay [15], -1.17 (inactive); in assay [16] it was 0.894; in assay [17], -0.932 (inactive); in assay [18], 0.992 (inactive); in [19], -0.544. Moreover, in assay [20], the z-score is 0.703.
In the case of `COc1ccc(C#Cc2ccc3c(c2)[C@]2(C(=O)N3)[C@H](c3ccc(O)cc3)N3[C@H](c4ccccc4)[C@H](c4ccccc4)OC(=O)[C@H]3[C@@H]2C(N)=O)cc1`, the composite z-score was 0.295 in assay [1]; -0.881 in assay [5]; -0.153 in [6]; 0.255 with Torsin-1A (Homo sapiens) [7]; -0.0088 with Torsin-1A (Homo sapiens) [8]; -0.301 in assay [9]. This molecule showed a composite z-score in assay [11] of -0.147. In addition, the z-score in assay [2] was -5.1 (inactive); in [3], 0.209 (inactive); in assay [4] it was -0.532 (inactive); in [10], 1.63 (inactive); in [12], 2.89 (inactive); in assay [13] it was 1.58 (inactive). The z-score in assay [14] is 0.672 (inactive); in assay [15], 1.23 (inactive); in assay [16] it was 0.76; in assay [17], 1.76 (inactive); in assay [18], -1.43 (inactive); in assay [19], 0.618. Further, the z-score in [20] is -1.55.
Consider `CN(C)CCCC[C@@H]1NC(=O)[C@@H]2C[C@H](C(=O)NCCCCCNC(=O)CS)[C@H](c3cccc(OCCO)c3)N2C1=O`, for which the composite z-score turned out to be 0.21 in assay [1]; 0.07 in [5]; 0.0869 in [6]; 0.672 with Torsin-1A (Homo sapiens) [7]; 0.408 with Torsin-1A (Homo sapiens) [8]; 2.01 in assay [9]. In [11], the composite z-score amounted to 0.2. In addition, the z-score in assay [2] was -5.23 (inactive); in [3], -0.39 (inactive); in [4] it was -1.49 (inactive); in assay [10], 1.97 (inactive); in assay [12], 2.86 (inactive); in [13], 0.159 (inactive). Also, the z-score was -2.96 (inactive) in assay [14]; -0.778 (inactive) in assay [15]; 2.45 in assay [16]; -0.143 (inactive) in assay [17]; 0.366 (inactive) in assay [18]; 2.19 in assay [19]. Moreover, the z-score in assay [20] was -0.459.
